Data as given in ChEMBL document CHEMBL1157539, “Thousands of chemical starting points for antimalarial lead identification” (Nature, 2010).

Experiments:
Format in all cases: functional
[1] = system: Plasmodium falciparum; test: GSK_TCMDC: Inhibition of Plasmodium falciparum 3D7 in whole red blood cells, using parasite LDH activity as an index of growth. Test compounds present at 2uM
[2] = system: Plasmodium falciparum; test: GSK_TCMDC: Inhibition of Plasmodium falciparum Dd2 in whole red blood cells, using parasite LDH activity as an index of growth. Test compounds present at 2uM
[3] = system: HepG2; test: GSK_TCMDC: Percent inhibition of human HepG2 cell line. Test compounds present at 10uM.

| SMILES | Inhibition [1] | Inhibition [2] | Inhibition [3] |
| --- | --- | --- | --- |
| Cc1ccc(CNc2ccc3ncc(-c4cccc(C(=O)NCCN(C)C)c4)n3n2)c(C)c1 | 100% | 78% | 97% |
| COc1ccccc1C(=O)Nc1ccc(Nc2nc(C)cc(N3CCOCC3)n2)cc1 | 98% | 22% | 28% |
| CCc1c(CCNC/C=C/C=C/CNCCc2ccc(OC)c(OC)c2CC)ccc(OC)c1OC.Cl | 100% | 99% | 75% |
| Cc1cccc(Oc2cccc3[nH]nc(N)c23)c1 | 85% | 0% | 6% |
| CC(Cc1ccc(C(=O)OC(c2ccccc2)c2ccccc2)cc1)NCC(O)c1ccccc1.Cl (configuration not stated) | 100% | 98% | 83% |
| O=C(NC1CCN(c2ccnc3cc(Cl)ccc23)C1)c1cccc(F)c1.O=C(O)C(F)(F)F (configuration not stated) | 95% | 98% | 30% |
| Cc1cc(N(C)C)nc(Nc2ccc(NS(=O)(=O)c3ccccc3)cc2)n1 | 92% | 11% | 0% |
| O=C(O)C(F)(F)F.Oc1ccc(CN2Cc3ccccc3OC3(CCN(Cc4c[nH]c5cnccc45)CC3)C2)cc1 | 100% | 3% | 17% |
| COc1ccc(CNc2ccnc3cc(OC)ccc23)cc1 | 100% | 74% | 7% |
| Cc1nn(C2CCS(=O)(=O)C2)c(C)c1C1Nc2ccccc2C(=O)N1Cc1ccc2c(c1)OCO2 (configuration not stated) | 98% | 93% | 7% |
| O=C(Nc1ccc(Br)cc1)Nc1ccc(Cn2ncc(N3CCCNCC3)c(Cl)c2=O)cc1.O=C(O)C(F)(F)F | 87% | 15% | 0% |
| CC1(CCCCN2CCC(c3c[nH]c4cnccc34)CC2)C(=O)Nc2cccc(Cl)c21 (configuration not stated) | 100% | 0% | 26% |
| CCN(CC)CCn1c2ccccc2c2ccc(C(=O)Nc3ccc4sc(C)nc4c3)cc21.Cl | 84% | 26% | 97% |
| CCCN1CCN(CCNC(=O)c2cccc(Nc3nccc(Nc4ccc(Oc5ccccc5)cc4)n3)c2)CC1 | 99% | 96% | 56% |
| Cl.Fc1cccc(COc2ccc(Nc3ncnc4sc(C#C[C@H]5CCCN5)cc34)cc2F)c1 | 98% | 17% | 13% |
| Brc1cc(Br)c2c(c1)C(NCCCNc1nc3ncccc3[nH]1)CCN2.O=C(O)CCC(=O)O (configuration not stated) | 99% | 83% | 5% |
| COc1ccc2nc(-c3cccc(C)n3)nc(Nc3ccncc3)c2c1 | 100% | 42% | 0% |
| O=C(Nc1cccc(OC2CCN(Cc3ccccc3)CC2)c1)c1ccc([N+](=O)[O-])cc1.O=C(O)C(F)(F)F | 100% | 2% | 6% |
| C#CCCC(=O)Nc1cccc(-c2cccc(-c3nc4cc(C(F)(F)F)ccc4[nH]3)c2)c1 | 90% | 45% | 14% |
| O=C(NCc1cccc2ccccc12)[C@@H]1CCCN1C(=O)c1ccc(O)c(-c2ccc(Cl)c(Cl)c2)c1 | 98% | 71% | 0% |
| Cc1c(CNCCCNc2cc(=O)c3ccccc3[nH]2)sc(C(F)F)c1Br.Cl | 98% | 29% | 0% |
| CC1CCCCC1N(C)C1CCN(CCCNC(=O)C=Cc2ccccc2Cl)CC1 (configuration not stated) | 100% | 14% | 30% |
| C=CCOc1ccc(CNC2CCN(Cc3ccccc3)CC2)cc1Br.O=C(O)C(=O)O | 92% | 8% | 9% |
| CC(C)Nc1nc(NCCc2c[nH]cn2)nc(NCc2cccc3ccccc23)n1 | 90% | 0% | 4% |
| CCc1cccc(OCC2CCCN(c3ccc(C(=O)NC4CC4)cn3)C2)c1 (configuration not stated) | 94% | 73% | 0% |
| CCCCNC[C@@H](O)[C@H](Cc1ccccc1)NC(=O)c1cc2c3c(c1)c(CC)cn3CCS(=O)(=O)N2C.O=CO | 99% | 98% | 0% |
| COc1ccc2nccc([C@@H](O)CN3CCC(NCCOc4cccc(C(F)(F)F)c4Cl)CC3)c2c1.O=C(O)C(=O)O | 100% | 98% | 13% |
| C#CCNCc1ccc(-c2cccc(-c3nc4cccc(C)c4[nH]3)c2)cc1.O=C(O)C(F)(F)F | 100% | 32% | 0% |
| CC(CN(C)C)C(=O)Nc1ccc(-c2ccc(-c3nc4ccccc4[nH]3)cc2)cc1 (configuration not stated) | 99% | 83% | 2% |
